Data: PubChem BioAssay (EPA / NIEHS)
Results filed as inconclusive are left out. The source made the active and inactive calls. The calls were made as follows: active = hit-call score of the fitted dose curve at least 0.9, where 1 is the maximum; inconclusive = response in the unintended direction; inactive = score below 0.9.

molecular target: human SRC Proto-Oncogene, Non-receptor Tyrosine Kinase (SRC), SRC (gene 6714) (UniProt P12931); assay: NVS_ENZ_hSRC: NovaScreen (NVS) Enzymatic Assay for human SRC Proto-Oncogene, Non-receptor Tyrosine Kinase (SRC) (AID 2283223)
Method in brief: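 Compounds passing 30% inhibition at 25 uM (duplicate) were titrated to a top concentration of 50 uM. Enzyme activity read by fluorescence with mobility-shift substrate/product separation after 1 h; DMSO baseline.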

Sequence of human SRC Proto-Oncogene, Non-receptor Tyrosine Kinase (SRC), SRC (gene 6714) (P12931 whole entry, looked up): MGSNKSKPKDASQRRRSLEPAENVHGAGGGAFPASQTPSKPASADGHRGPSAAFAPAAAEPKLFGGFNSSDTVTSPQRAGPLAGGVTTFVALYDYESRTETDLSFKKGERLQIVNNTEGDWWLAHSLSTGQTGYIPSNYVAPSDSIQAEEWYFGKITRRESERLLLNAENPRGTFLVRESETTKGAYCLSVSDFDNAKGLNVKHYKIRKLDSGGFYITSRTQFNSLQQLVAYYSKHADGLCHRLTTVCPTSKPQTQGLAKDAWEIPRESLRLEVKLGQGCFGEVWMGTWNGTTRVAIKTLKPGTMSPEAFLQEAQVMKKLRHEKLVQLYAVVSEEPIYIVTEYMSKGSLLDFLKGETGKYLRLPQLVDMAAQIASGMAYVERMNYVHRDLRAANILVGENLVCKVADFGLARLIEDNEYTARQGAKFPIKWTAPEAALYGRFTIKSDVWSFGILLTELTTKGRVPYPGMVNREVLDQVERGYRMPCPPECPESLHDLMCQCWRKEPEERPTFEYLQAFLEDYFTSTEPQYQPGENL

Row | SMILES | outcome | AC50
1 | CC(=O)O | inactive | 
2 | CCCCCCCCCCCCCCOS(=O)(=O)O |  | 37.1 µM (active)
3 | CCCCc1nc2cccnc2n1Cc1ccc(-c2ccccc2-c2nnn[nH]2)cc1 | inactive | 

molecular target: rabbit Imidazoline 2 Central (I2C), CKB (gene 100009085) (UniProt P00567); assay: NVS_ENZ_rabI2C: NovaScreen (NVS) Enzymatic Assay for rabbit Imidazoline 2 Central (I2C) (AID 2283228)
Method in brief: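 Rabbit brain membranes, cell-free; readout by filter-based scintillation counting 1.5 hours after dosing, loss of signal vs DMSO. Initial duplicate test at 25 uM, then concentration-response with 50 uM top concentration.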

Sequence of rabbit Imidazoline 2 Central (I2C), CKB (gene 100009085) (P00567 whole entry, looked up): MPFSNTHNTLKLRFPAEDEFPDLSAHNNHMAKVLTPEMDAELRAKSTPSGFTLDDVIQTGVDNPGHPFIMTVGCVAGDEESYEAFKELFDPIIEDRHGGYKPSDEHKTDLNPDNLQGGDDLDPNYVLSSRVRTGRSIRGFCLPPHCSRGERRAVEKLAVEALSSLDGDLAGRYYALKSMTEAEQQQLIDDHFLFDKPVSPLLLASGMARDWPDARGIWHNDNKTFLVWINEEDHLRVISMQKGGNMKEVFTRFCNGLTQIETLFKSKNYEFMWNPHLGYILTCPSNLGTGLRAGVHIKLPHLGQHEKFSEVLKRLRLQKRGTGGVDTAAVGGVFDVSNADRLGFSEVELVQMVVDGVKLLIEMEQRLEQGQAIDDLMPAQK

Row | SMILES | outcome | AC50
4 | Cn1cnc2c1c(=O)[nH]c(=O)n2C | inactive | 
5 | Nc1nc(=S)c2[nH]cnc2[nH]1 |  | 20.7 µM (active)
6 | CCc1nc(N)nc(N)c1-c1ccc(Cl)cc1 |  | 2.83 µM (active)
7 | NC(=Nc1ccccc1)Nc1ccccc1 | inactive | 
8 | O=C(O)c1[nH]n(-c2ccc(S(=O)(=O)O)cc2)c(=O)c1N=Nc1ccc(S(=O)(=O)O)cc1 | inactive | 
9 | CCCCCCCCCC[N+](C)(C)[O-] |  | 8.08 µM (active)
10 | NC1CCCCC1 |  | 30.3 µM (active)
11 | COC(=O)[C@H]1[C@H]2C[C@@H]3c4[nH]c5cc(OC)ccc5c4CCN3C[C@H]2C[C@@H](OC(=O)c2cc(OC)c(OC)c(OC)c2)[C@@H]1OC | inactive | 

molecular target: human Vascular Endothelial Growth Factor Receptor 2 (VEGFR2), KDR (gene 3791) (UniProt P35968); assay: NVS_ENZ_hVEGFR2: NovaScreen (NVS) Enzymatic Assay for human Vascular Endothelial Growth Factor Receptor 2 (VEGFR2) (AID 2283230)
Method in brief: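 Cell-free recombinant VEGFR2 kinase, fluorescent substrate with electrophoretic mobility-shift separation; read 1 h after dosing. Screened at 25 uM in duplicate, hits to concentration-response up to 50 uM; loss-of-signal versus DMSO.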

Sequence of human Vascular Endothelial Growth Factor Receptor 2 (VEGFR2), KDR (gene 3791) (P35968 whole entry, looked up): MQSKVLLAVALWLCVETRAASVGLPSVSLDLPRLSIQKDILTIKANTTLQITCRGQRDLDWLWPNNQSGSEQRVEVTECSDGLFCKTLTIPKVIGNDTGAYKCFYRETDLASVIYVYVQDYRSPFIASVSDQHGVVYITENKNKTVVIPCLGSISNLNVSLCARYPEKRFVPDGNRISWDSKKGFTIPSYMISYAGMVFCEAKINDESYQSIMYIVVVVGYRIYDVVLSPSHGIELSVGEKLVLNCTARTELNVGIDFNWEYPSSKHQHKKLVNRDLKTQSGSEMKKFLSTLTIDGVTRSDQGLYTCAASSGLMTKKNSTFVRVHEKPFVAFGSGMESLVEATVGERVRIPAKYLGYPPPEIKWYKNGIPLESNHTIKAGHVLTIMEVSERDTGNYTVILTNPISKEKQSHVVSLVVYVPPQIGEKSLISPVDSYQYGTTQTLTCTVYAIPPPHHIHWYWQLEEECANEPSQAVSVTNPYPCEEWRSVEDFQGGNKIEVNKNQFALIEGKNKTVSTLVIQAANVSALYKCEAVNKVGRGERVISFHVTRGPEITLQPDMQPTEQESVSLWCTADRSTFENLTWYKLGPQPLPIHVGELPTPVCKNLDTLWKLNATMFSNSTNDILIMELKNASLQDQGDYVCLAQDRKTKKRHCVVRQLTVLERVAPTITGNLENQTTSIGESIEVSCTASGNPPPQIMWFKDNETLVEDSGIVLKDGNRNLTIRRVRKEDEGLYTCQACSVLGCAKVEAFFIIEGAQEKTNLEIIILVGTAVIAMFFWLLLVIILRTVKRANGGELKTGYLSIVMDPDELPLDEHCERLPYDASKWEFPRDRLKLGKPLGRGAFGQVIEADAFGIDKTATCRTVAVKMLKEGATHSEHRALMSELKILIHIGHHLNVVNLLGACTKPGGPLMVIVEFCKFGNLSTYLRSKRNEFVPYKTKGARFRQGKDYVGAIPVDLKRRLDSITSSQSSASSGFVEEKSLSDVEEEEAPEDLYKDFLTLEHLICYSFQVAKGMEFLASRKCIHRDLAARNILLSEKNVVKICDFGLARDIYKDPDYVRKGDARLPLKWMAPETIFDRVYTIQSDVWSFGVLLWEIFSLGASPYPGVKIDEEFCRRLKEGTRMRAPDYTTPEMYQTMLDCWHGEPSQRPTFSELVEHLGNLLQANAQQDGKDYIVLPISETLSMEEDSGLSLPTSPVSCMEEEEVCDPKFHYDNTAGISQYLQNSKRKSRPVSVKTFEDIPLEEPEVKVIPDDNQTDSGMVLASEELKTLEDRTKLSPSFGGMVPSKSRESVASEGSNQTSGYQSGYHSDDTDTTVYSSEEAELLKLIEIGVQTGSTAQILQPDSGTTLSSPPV

Row | SMILES | AC50 | outcome
12 | Nc1nc(Cl)nc2c1ncn2[C@H]1C[C@H](O)[C@@H](CO)O1 | 4.88 µM (active) | 
13 | CCCCC(CC)COC(=O)CCCCCCCC(=O)OCC(CC)CCCC (stereo not drawn) |  | inactive
14 | NC(=Nc1ccccc1)Nc1ccccc1 |  | inactive
15 | CCCCCCCCCCCCCCOS(=O)(=O)O | 30.2 µM (active) | 

molecular target: sheep Cyclooxygenase-2 (Cox2), PTGS2 (gene 443460) (UniProt P79208); assay: NVS_ENZ_oCOX2: NovaScreen (NVS) Enzymatic Assay for sheep Cyclooxygenase-2 (Cox2) (AID 2283231)
Method in brief: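 Enzyme extracted from ovine placenta tested cell-free; activity read colorimetrically by absorbance 0.66 hour after dosing. Primary screen in duplicate at 25 uM; hits rerun as concentration series to 50 uM, loss of signal versus DMSO baseline.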

Sequence of sheep Cyclooxygenase-2 (Cox2), PTGS2 (gene 443460) (P79208 whole entry, looked up): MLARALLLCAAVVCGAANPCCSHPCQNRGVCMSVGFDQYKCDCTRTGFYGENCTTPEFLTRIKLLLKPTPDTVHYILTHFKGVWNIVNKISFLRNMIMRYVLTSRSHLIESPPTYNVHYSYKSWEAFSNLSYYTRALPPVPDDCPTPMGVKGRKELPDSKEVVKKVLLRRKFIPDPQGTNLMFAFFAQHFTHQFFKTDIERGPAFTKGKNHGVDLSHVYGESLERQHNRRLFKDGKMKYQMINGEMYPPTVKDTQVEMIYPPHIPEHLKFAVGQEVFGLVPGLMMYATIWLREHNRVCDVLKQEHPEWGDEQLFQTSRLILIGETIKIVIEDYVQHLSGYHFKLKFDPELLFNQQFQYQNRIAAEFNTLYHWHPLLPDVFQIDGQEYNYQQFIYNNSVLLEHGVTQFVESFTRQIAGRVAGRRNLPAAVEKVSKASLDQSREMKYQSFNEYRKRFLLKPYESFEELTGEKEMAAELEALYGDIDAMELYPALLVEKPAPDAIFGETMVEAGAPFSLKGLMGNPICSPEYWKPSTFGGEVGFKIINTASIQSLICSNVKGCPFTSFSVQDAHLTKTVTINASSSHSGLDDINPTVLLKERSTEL

Row | SMILES | outcome | AC50
16 | C/C=C/c1ccc(OC)cc1 | inactive | 
17 | O=NO | inactive | 
18 | Oc1ccccc1O | inactive | 
19 | CCc1nc(N)nc(N)c1-c1ccc(Cl)cc1 | inactive | 
20 | S=c1[nH]c2ccccc2s1 |  | 9.72 µM (active)
21 | CCc1cc(C2=C(C(=O)O)N(c3ccccc3C(F)(F)F)S(=O)(=O)c3ccccc32)cc2c1OCO2 |  | 19.2 µM (active)
22 | O=C1c2c(O)cccc2Cc2cccc(O)c21 |  | 6.81 µM (active)

molecular target: rat Catechol-O-Methyl Transferase (COMT), Comt (gene 24267) (UniProt P22734); assay: NVS_ENZ_rCOMT: NovaScreen (NVS) Enzymatic Assay for rat Catechol-O-Methyl Transferase (COMT) (AID 2283235)
Method in brief: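 Rat dorsal striatum extract served as COMT source; product quantified by HPLC/spectrophotometry, read at 0 h after dosing. Primary single-concentration screen at 25 uM, followed by concentration series to a 50 uM maximum.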

Sequence of rat Catechol-O-Methyl Transferase (COMT), Comt (gene 24267) (P22734 whole entry, looked up): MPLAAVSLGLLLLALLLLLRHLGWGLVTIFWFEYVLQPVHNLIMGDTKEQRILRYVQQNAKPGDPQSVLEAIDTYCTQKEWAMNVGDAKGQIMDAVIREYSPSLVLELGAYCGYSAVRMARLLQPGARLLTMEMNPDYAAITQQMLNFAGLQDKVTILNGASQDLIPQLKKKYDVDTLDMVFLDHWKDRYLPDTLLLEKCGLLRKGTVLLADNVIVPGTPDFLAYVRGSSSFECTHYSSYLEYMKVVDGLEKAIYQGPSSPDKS

Row | SMILES | outcome | AC50
23 | Oc1ccccc1O | inactive | 
24 | CC(=O)OCC(COC(C)=O)OC(C)=O | inactive | 
25 | O=C1c2c(O)cccc2Cc2cccc(O)c21 |  | 12.1 µM (active)

molecular target: rat Constitutive Nitric Oxide Synthase (CNOS), Nos1 (gene 24598) (UniProt P29476); assay: NVS_ENZ_rCNOS: NovaScreen (NVS) Enzymatic Assay for rat Constitutive Nitric Oxide Synthase (CNOS) (AID 2283236)
Method in brief: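 Single 25 uM duplicate screen, then concentration series to 50 uM for chemicals meeting threshold. Rat brain membrane-derived CNOS activity detected radiometrically by filtration and scintillation counting, 1 h after compound addition; DMSO as baseline.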

Sequence of rat Constitutive Nitric Oxide Synthase (CNOS), Nos1 (gene 24598) (P29476 whole entry, looked up): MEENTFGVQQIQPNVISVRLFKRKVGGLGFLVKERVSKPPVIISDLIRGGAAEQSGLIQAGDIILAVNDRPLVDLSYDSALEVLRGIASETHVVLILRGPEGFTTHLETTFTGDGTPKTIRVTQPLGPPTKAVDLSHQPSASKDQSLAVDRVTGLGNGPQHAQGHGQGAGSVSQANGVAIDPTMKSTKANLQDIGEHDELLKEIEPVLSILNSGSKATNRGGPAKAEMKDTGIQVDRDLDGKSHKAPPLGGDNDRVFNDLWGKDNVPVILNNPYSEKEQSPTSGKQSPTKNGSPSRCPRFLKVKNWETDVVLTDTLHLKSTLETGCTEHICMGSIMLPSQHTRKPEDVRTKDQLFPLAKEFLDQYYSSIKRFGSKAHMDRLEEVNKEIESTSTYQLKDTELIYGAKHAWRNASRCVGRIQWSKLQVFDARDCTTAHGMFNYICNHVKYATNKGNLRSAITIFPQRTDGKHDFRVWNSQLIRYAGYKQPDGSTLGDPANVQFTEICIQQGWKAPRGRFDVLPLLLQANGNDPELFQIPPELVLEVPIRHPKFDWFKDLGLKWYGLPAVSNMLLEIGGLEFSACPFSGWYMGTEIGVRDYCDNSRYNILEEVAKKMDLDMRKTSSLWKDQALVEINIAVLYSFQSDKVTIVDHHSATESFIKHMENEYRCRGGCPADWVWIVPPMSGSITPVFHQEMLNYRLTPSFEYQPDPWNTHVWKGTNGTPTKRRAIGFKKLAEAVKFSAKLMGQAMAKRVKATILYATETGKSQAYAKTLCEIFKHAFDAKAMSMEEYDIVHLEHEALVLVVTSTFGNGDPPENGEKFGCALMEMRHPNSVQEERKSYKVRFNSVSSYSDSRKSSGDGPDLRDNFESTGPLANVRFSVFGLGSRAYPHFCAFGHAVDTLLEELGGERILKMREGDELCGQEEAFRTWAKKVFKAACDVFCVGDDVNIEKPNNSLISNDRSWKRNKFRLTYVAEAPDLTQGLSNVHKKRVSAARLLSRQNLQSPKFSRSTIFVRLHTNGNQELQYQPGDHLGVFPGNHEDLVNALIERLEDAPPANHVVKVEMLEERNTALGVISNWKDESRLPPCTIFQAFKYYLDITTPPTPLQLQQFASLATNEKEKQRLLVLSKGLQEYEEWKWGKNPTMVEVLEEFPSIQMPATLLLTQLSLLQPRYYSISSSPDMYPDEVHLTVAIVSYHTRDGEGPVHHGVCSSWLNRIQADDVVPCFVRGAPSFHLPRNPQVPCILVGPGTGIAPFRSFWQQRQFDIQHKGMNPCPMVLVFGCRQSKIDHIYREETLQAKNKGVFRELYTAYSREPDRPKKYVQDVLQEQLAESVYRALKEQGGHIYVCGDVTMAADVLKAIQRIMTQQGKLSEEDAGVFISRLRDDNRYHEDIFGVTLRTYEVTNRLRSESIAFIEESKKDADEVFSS

Row | SMILES | outcome | AC50
26 | CC(=O)S[C@H](C(=O)N[C@H]1Cc2ccccc2[C@H]2CCC[C@@H](C(=O)O)N2C1=O)C(C)C | inactive | 
27 | S=c1[nH]c2ccccc2s1 |  | 10.6 µM (active)
28 | O=C(O)c1[nH]n(-c2ccc(S(=O)(=O)O)cc2)c(=O)c1N=Nc1ccc(S(=O)(=O)O)cc1 |  | 9.33 µM (active)
29 | O=C1c2c(O)cccc2Cc2cccc(O)c21 |  | 5.47 µM (active)
30 | CCC(C)N(C)C(=O)c1cc2ccccc2c(-c2ccccc2Cl)n1 (stereo not drawn) | inactive | 

system: bovine Angiotensin II Receptor Type 2 (AT2), gene 407157; assay: NVS_GPCR_bAT2: NovaScreen (NVS) G Protein-Coupled Receptor Assay for bovine Angiotensin II Receptor Type 2 (AT2) (AID 2283240)
Description: NVS_GPCR_bAT2 is a biochemical, single-readout assay that uses extracted gene-proteins from Bovine cerebellar membranes in a tissue-based cell-free assay. Measurements were taken 1 hour after chemical dosing in a 96-well plate.NVS_GPCR_bAT2 is one of one assay component(s) measured or calculated from the NVS_GPCR_bAT2 assay. It is designed to make measurements of radioligand binding, a form of binding reporter, as detected with scintillation counting signals by Filter-based radiodetection technology.Data from the assay component NVS_GPCR_bAT2 was analyzed into 1 assay endpoint. This assay endpoint, NVS_GPCR_bAT2, was analyzed in the positive analysis fitting direction relative to DMSO as the negative control and baseline of activity. Using a type of binding reporter, loss-of-signal activity can be used to understand changes in the binding as they relate to the gene AGTR2. Furthermore, this assay endpoint can be referred to as a primary readout, because the performed assay has only produced 1 assay endpoint. To generalize the intended target to other relatable targets, this assay endpoint is annotated to the gpcr intended target family, where the subfamily is rhodopsin-like receptor.
Binding assays used specific radioligands (tritiated, iodinated) with non-radioactive competitive displacement ligands in agonist or antagonist protocols (as indicated) and various reference compounds and inhibitors to titrate specific binding to receptors and transporters. Most enzyme assays (CYPs, kinases, phosphatases, proteases, HDACs) used recombinant protein and specific substrates (fluorescence mostly, some colorimetric and radioactive) and inhibitors, followed by a biochemical separation of substrate and product. All assays for the biochemical HTS were initially run in duplicate at a single concentration (10 uM for CYP450 assays and 25 uM for all others). […]

Row | SMILES | AC50 | outcome
31 | O=C(NS(=O)(=O)/C=C/c1cccs1)c1ccc(F)cc1Br | 14.5 µM (active) | 
32 | CCc1cc(C2=C(C(=O)O)N(c3ccccc3C(F)(F)F)S(=O)(=O)c3ccccc32)cc2c1OCO2 | 25 µM (active) | 
33 | CCCCc1nc2cccnc2n1Cc1ccc(-c2ccccc2-c2nnn[nH]2)cc1 |  | inactive
